# In PMC4336329 (PLoS ONE, 2015):
# The whole screen tested about 310,000 compounds, of which about 14,000 (4.5%) showed an effect of 50% or more. The effect is printed as a negative number. The full list was thinned out, with strong results kept by preference.
# Molecular target: human ether-à-go-go-related gene (hERG) potassium channel (human, UniProt Q12809)
# Assay: primary screen, population patch clamp on CHO cells stably expressing hERG; higher = less effect of the substance
# 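Further: peak tail current of the secondary pulse compared with the same well before compound.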
# Sequence of human ether-à-go-go-related gene (hERG) potassium channel (Q12809 whole entry, looked up): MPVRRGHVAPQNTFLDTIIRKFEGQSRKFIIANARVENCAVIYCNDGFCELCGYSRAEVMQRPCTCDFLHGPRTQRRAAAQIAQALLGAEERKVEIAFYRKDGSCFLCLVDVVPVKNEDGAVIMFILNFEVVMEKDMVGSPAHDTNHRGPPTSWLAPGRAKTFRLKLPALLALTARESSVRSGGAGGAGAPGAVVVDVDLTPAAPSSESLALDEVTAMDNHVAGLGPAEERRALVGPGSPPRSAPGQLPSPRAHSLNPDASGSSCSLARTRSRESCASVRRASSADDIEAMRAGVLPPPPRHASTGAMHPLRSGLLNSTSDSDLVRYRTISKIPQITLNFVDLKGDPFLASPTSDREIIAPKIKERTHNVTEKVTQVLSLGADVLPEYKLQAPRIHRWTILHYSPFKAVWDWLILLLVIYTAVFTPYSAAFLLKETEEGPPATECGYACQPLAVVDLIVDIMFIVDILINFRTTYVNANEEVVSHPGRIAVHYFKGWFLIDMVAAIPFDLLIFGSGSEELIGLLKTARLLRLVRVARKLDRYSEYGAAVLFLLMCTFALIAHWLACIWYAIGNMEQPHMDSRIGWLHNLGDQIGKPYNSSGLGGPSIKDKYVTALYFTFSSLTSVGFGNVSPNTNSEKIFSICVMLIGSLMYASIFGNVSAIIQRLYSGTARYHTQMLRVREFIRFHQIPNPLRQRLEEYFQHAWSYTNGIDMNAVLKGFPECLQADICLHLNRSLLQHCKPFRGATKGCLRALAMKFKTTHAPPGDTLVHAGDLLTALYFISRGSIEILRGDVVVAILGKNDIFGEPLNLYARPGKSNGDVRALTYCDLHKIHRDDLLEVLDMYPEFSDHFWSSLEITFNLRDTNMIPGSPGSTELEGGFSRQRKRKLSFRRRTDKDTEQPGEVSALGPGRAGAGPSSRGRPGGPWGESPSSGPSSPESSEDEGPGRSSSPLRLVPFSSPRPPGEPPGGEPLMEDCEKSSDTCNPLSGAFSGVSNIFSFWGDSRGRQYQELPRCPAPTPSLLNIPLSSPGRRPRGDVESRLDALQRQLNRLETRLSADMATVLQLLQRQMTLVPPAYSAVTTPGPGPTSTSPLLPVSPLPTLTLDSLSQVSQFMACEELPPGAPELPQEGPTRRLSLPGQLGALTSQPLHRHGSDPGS
row,Compound,"hERG current change (%, negative = inhibition) at 10uM [%]"
1,O=C(CC1C(=O)NCCN1Cc1ccc(F)cc1)NCCN1CCCc2ccccc21 (centres unmarked),-66.1
2,COc1ccc(Cc2nnc(SCC(=O)Nc3ccc(N4CCOCC4)cc3)n2C)cc1,8.93
3,O=C(CN1C(=O)NC2(CCCc3ccccc32)C1=O)c1ccc(F)cc1 (centres unmarked),-17
4,CCN(Cc1nc2cc(Cl)ccc2c(=O)[nH]1)C(=O)c1cccc(NC(=O)c2cccs2)c1,-24.7
5,Cn1c(SCC(=O)NCc2ccco2)nc2ccccc2c1=O,-23.6
6,N=c1c2c(-c3ccccc3)c(-c3ccccc3)n(Cc3ccco3)c2ncn1CCCN1CCOCC1,-84.9
7,OCCC1CN(Cc2cccc3c2OCO3)CCN1C1CCCCC1 (centres unmarked),-9.67
8,CN(C)CC1CCCCC1OC(=O)/C=C/c1ccc(Cl)cc1Cl.Cl (centres unmarked),-32.4
9,O=C(c1ccc2nc[nH]c2c1)N1CCN(c2ncc(C(F)(F)F)cc2Cl)CC1,-53.6
10,CCCCn1c(C)c(C(=O)OCC)c2c(CN3CCCC3)c(O)ccc21,-72
11,CC(C)NC(=O)C1CCN(C(=O)C(C(=O)c2ccccc2)n2cc(Cl)ccc2=O)CC1 (centres unmarked),6.17
12,Cc1ccc(C(CC(=O)N2CCNCC2)c2ccccc2)c(O)c1C (centres unmarked),-63.8
13,Cn1cnnc1SCc1cccc(Br)c1,0.347
14,COc1ccc(NC(=O)COc2ccccc2F)cc1S(=O)(=O)N1CCCCC1,6.02
15,CC(C)c1ccc(S(=O)(=O)N2CCN(C(C)C(=O)N3CCCC3)CC2)cc1 (centres unmarked),-11.8
16,CCOC(=O)C1(Cc2ccccc2)CCN(Cc2cccn2-c2cccnc2)CC1,-39
17,O=S(=O)(c1ccc(O)cc1)c1ccc(O)cc1,16.9
18,COc1ccc(Nc2ccc(C(N)=O)cc2[N+](=O)[O-])cc1,7.18
19,Cc1ccc(S(=O)(=O)Nc2ccc(-c3ccc4nncn4n3)cc2)cc1,-9.23
20,C=CCn1c(CSCc2ccccc2)nnc1SCC(=O)N1CCN(c2ccccc2)CC1,-23.6
21,O=C(CCc1ccccc1)NNC(=O)Cc1ccc(Cl)cc1,13.1
22,O=C(c1ccc(Cl)cc1)N1CCC(O)(CSc2ccc(Cl)cc2)CC1,-44.4
23,O=C(NCCCN1CCCC1=O)c1ccc2c(=O)n(Cc3ccco3)c(=S)[nH]c2c1,-17.8

row,Compound,"hERG current change (%, negative = inhibition) at 10uM [%]"
1,O=C(c1cc(Cl)ccc1Cl)N1CCN(Cc2ccccc2)CC1,5.54
2,CCN=c1sc2ccccc2n1CC(O)COc1ccccc1 (centres unmarked),-44
3,CC(=O)Nc1ccc(NC(=O)c2c(-c3ccccc3Cl)noc2C)cc1,5.89
4,O=C(c1cnccn1)N1CCc2c([nH]c3ccccc23)C1c1cccc(Cl)c1 (centres unmarked),-33.6
5,Cc1cccc(NC(=O)C2CCC(CNC(=O)[C@@H]3Cc4ccccc4CN3)CC2)c1 (some centres unmarked),-2.36
6,CC1(C)CC(C(CC(=O)O)c2ccccc2)CCO1 (centres unmarked),28.9
7,COC(=O)/C(=C\Nc1ccc(Cl)cc1Cl)NC(=O)c1ccc(OC)cc1,5.27
8,CCCCC1=CC2=CC(=O)C(C)(OC(=O)CC)C(=O)C2=CN1c1ccccc1 (centres unmarked),1.5
9,Cc1nn(CC(=O)NCCCN2CCN(C)CC2)c(=O)c2cc(-c3ccccc3)nn12,0.586
10,Cc1ccnc(NS(=O)(=O)c2ccc(NC(=O)Cc3ccccc3)cc2)n1,5.26
11,CNC(=O)c1ccc(NC(=O)/C=C/c2cccc(F)c2)cc1,-18.3
12,COCCCNC(=O)c1cc2c(-c3ccc(Cl)cc3)nn(C)c2s1,-3.72
13,CCOC(=O)c1cc([N+](=O)[O-])sc1N,2.1
14,Cc1ccc(NC(=O)C(OC(=O)c2ccc(NC(N)=O)cc2)c2ccccc2)cc1Cl (centres unmarked),-3.17
15,Cc1cc(C)cc(NC(=O)N2CCN(Cc3ccc4c(c3)OCO4)CC2)c1,-59
16,CCCCn1c(SC(C)C(=O)c2ccc(OC)cc2)nc2cc(S(N)(=O)=O)ccc21 (centres unmarked),-18.1
17,COc1ccc(-c2sc(Nc3ccccc3)n[n+]2-c2ccccc2)cc1Br.[Cl-],-48.7
18,COc1ccc(OC(=O)c2cn(C)nc2C(F)(F)F)cc1,-1.05
19,O=C(Cn1cccc1)N1CCN(C(c2ccccc2)c2ccccc2)CC1,-3.68
20,Cc1cc(Br)cc(C)c1OCCCCN(C)C.O=C(O)C(=O)O,-54.4
21,CC1CC1C(=O)OCC(=O)Nc1cccc(S(=O)(=O)NC2=NCCCCC2)c1 (centres unmarked),-7.64
22,O=C(CCC1CCCN(C(=O)c2ccc3c(c2)OCO3)C1)NCc1ccc(F)c(F)c1 (centres unmarked),-8.73
23,Cc1ccc2nc(N3CCC(C(=O)O)CC3)nc(-c3ccccc3)c2c1,-1.95

row,Compound,"hERG current change (%, negative = inhibition) at 10uM [%]"
1,CC(=O)Nc1ccc(S(=O)(=O)NC(CC(=O)N2CCC3(CC2)OCCO3)C(C)C)cc1 (centres unmarked),18.9
2,Cc1cc(NCc2ccccc2)c2ccccc2n1.Cl,-67.5
3,COC(=O)C(Sc1nc(C)cc(C)c1C#N)c1ccccc1 (centres unmarked),-10.6
4,OCCC1CN(Cc2cnc(-c3cccc4ccccc34)nc2)CCN1C1CCCCC1 (centres unmarked),-13.2
5,O=CNCC(=O)NC1CCCCCC1,20.5
6,C#CCN(C(=O)c1ccc(OC)c(OC2CCN(C(C)C)CC2)c1)C1CCCCC1,-46.4
7,CC1CN(C(=O)COC(=O)c2ccc(O)cc2)CC(C)O1 (centres unmarked),17.4
8,CC(C)N1CCC(N2CCN(Cc3ccc(-c4ccccc4Cl)o3)CC2CCO)CC1 (centres unmarked),-66.6
9,CCC(=O)N1CCc2cc(S(=O)(=O)CCC(=O)N3CCN(c4ccccc4)CC3)ccc21,3.15
10,O=c1c2ccccc2nnn1COc1ccc(Cl)cc1Br,22.2
11,CC(C)(C)c1cc(C(=O)NNc2cccc(Cl)c2)n(Cc2ccccc2)n1,-4.28
12,Cc1cc(C)c(OCC(=O)NCC(c2ccco2)N2CCCCC2)c(C)c1 (centres unmarked),-52.1
13,Cc1ccccc1N1CCN(CCCN2C(=O)C3CCCCN3C2=O)CC1 (centres unmarked),-9.54
14,O=[N+]([O-])c1cc(C(F)(F)F)ccc1Oc1cccnc1[N+](=O)[O-],-7.06
15,CCOc1ccccc1NC(=O)COC(=O)CC(C)(C)CC1=NS(=O)(=O)c2ccccc2N1,-60.5
16,O=C(CSc1nnc(-c2ccco2)n1Cc1ccccc1)c1ccc(F)cc1,-45.7
17,COc1ccc(N2CCN(C(=O)C3CCCN(c4ncnc5c4nc4n5CCCCC4)C3)CC2)cc1 (centres unmarked),-68.7
18,O=C(NCC(=O)N1CCN(c2ccccc2O)CC1)c1cccs1,3.84
19,CC(NC(=O)c1cc(F)c(F)cc1Cl)c1ccncc1 (centres unmarked),1.1
20,O=C(Cn1c(=O)oc2ccccc21)N1CCCC1,14.4
21,O=c1cc(CN2CCN(Cc3ccccc3)CC2)c2ccc(O)c(O)c2o1,-65.8
22,CCN(CC)c1ccc(N=Cc2c(O)[nH]c(=O)[nH]c2=O)cc1,-1.25
23,COC(=O)CSc1cc(C)nc2ccc(OC)cc12,1.44

row,Compound,"hERG current change (%, negative = inhibition) at 10uM [%]"
1,CCOC(=O)C1CCCN(C(=O)c2ccc(CS(=O)(=O)c3ccc(C)cc3)o2)C1 (centres unmarked),-20.4
2,O=C(CN1CCN(c2ccc(F)cc2)CC1)NCc1ccc(Cl)cc1,-62.7
3,CCN1C(=O)C(CC(=O)Nc2ccc(OC)cc2)N(CCN2CCOCC2)C1=S (centres unmarked),-4.13
4,CCOc1ccc(/C=C2/SC(=S)N(n3c(C)ccc3C)C2=O)cc1,8.78
5,O=C(NNC(=O)c1ccccn1)c1cccc([N+](=O)[O-])c1,8.7
6,O=C(Nc1ccc(Oc2ccccc2)nc1)C1CCN(Cc2ccco2)CC1,-30.8
7,O=C(O)C(=O)O.O=[N+]([O-])c1cccc(CN2CCN(Cc3ccc(Br)cc3)CC2)c1,-72.4
8,O=[N+]([O-])c1ccc2c(c1)nc1n2CCSC1,-19.2
9,COc1ccc(CCNC(=O)CSc2nnc3ccc(-c4ccccn4)nn23)cc1OC,2.17
10,O=C(O)C(=O)O.c1ccc(-c2ccccc2OCCOCCN2CCNCC2)cc1,2.27
11,COCc1nnc(NC(=O)c2ccc(S(=O)(=O)N(CC(C)C)CC(C)C)cc2)o1,-7.19
12,COc1ccc(C2c3ccc4ccccc4c3Oc3ncn(Cc4ccco4)c(=N)c32)cc1OC (centres unmarked),-62.9
13,Cc1nc(C)c(N)c(=O)[nH]1.Cl,16.3
14,Cc1ccc2oc(C(=O)N(Cc3ccncc3)CC3CCCO3)c(C)c2c1 (centres unmarked),-34.9
15,CCC(C)(C)NC(=O)C(c1cccnc1)N(C(=O)c1csnn1)c1ccc(C)cc1 (centres unmarked),10.6
16,CCOC(=O)C1CCN(Cc2cc(C(C)(C)C)c(O)c(C(C)(C)C)c2)CC1,-63.1
17,O=[N+]([O-])c1ccc(N2CCN(C(=S)NC3CCCCC3)CC2)cc1,-53
18,COC(=O)c1cc(C(=O)Nc2ccc(Cl)cn2)cc([N+](=O)[O-])c1,-19
19,COc1ccc(CC(=O)Nc2c(C(=O)N3CCN(c4ncccn4)CC3)oc3ccccc23)cc1,-63.7
20,O=C(CCN1CCN(c2ccccc2F)CC1)Nc1ccccc1Cl,-2.49
